# Results published in ChEMBL document CHEMBL3988442, “University of Dundee, Small-Polar-MMV Screening Library” (2021).
# The campaign covered roughly 48,000 compounds. About 13,000 (27%) showed an effect of 50% or more. The list shows a part of the results.
# System: Wolbachia pipientis
# Assay: Anti-Wolbachia Cell-Based Screen
# Type: functional
# Set-up: scale not given: in the data most compounds retested in dose-response had high values
# Details: 5 µM
row,SMILES,Percent Effect [%]
1,CC(Cn1ccnc1)NC1CCN(Cc2cccc(O)c2)CC1 (configuration not stated),-6.042
2,COC[C@H]1CCC[C@]12CN(S(=O)(=O)c1cccs1)CCO2,-5.962
3,Cc1csc(CN2CC[C@H]3C(=O)N(c4cccnc4)CCO[C@H]3C2)n1,6.542
4,CC[C@H]1COCCN1C(=O)c1cnc(-c2ccccc2)nc1C,-84.76
5,CCN1CCc2[nH]nc(C(=O)N3CCCC3C)c2C1.O=C(O)C(F)(F)F (configuration not stated),-0.9609
6,COCc1cccc(NC(=O)NCc2ncc(C)c(OC)c2C)c1,-10.08
7,Cc1cccc(OCCC(=O)N2CCCN(C(N)=O)CC2)c1C,-12.46
8,CCOc1cccc2c1OCC(C(=O)NS(=O)(=O)c1ccc(Cl)s1)=C2,108.5
9,O=C(NCCCn1ccnn1)C1CCCN(C2CCCC2)C1 (configuration not stated),9.707
10,CNC(=O)[C@H]1C[C@@H]2CN(C(=O)c3ccco3)C[C@@H]2N1S(C)(=O)=O,10.85
11,COC(=O)c1ccc(N2CCC(C(O)c3ccccc3)CC2)nn1 (configuration not stated),-10.77
12,COc1c(C)cnc(CN2CCC(N(C)S(C)(=O)=O)CC2)c1C,116.9
13,CN(CCc1cn[nH]c1)Cc1nc(Cc2cccc(C(F)(F)F)c2)no1,-3.312
14,CCc1ccc(S(=O)(=O)N2CCCC(c3ncc[nH]3)C2)s1 (configuration not stated),-13.86
15,Cc1ccc(NC2CCN(C(=O)c3n[nH]c4ccccc34)CC2)nn1,-3.019
16,COc1ccc(NC(=O)C2CCCO2)cc1OCc1cccnc1 (configuration not stated),5.381
17,Cc1ccc(N2CCCC(NCc3cnc(C)s3)C2)nn1 (configuration not stated),95.67
18,CC(C)c1cc(C(=O)N2CCc3ccccc3C2C(=O)O)nn1C (configuration not stated),7.9
19,Cc1c(C)n(-c2ccccn2)c2nc3c(c(N)c12)CCCC3,16.56
20,O=C(Nc1ccncc1)NC1CCN(c2ccccc2OC(F)F)C1 (configuration not stated),-11.28
21,O=C(NCCn1nc2ccccn2c1=O)c1cccc2[nH]ncc12,-8.467
22,Cc1cc(CNC(=O)NCC(O)c2cccc(C(F)(F)F)c2)no1 (configuration not stated),-1.276
23,CC(C)N1CCOC(CC(=O)N2CCCN(Cc3cccs3)CC2)C1 (configuration not stated),115.9
24,Cc1occc1C(=O)N1CCC2(CCC(=O)N(CC(N)=O)C2)CC1,0.6674
25,O=C(C1CC1)N1CCN(C(=O)C2CC(=O)N(c3ccccc3Br)C2)CC1 (configuration not stated),9.914
26,CC(C)(C)c1coc([C@@H]2COCCN2Cc2c[nH]c3ccccc23)n1,-5.354

row,SMILES,Percent Effect [%]
1,Cc1cc(C)cc(N(C)S(=O)(=O)c2cc(C(=O)O)cs2)c1,-4.793
2,Cc1ccc(-n2ccnc2)c(C(=O)NCCOCC2CCCO2)c1 (configuration not stated),2.009
3,Cc1cc(NCc2cc3n(n2)CCCN(C(=O)C2CCC2)C3)ncn1,87.84
4,CNC(=O)c1cc2c(nc1NCC(C)C)CCN(C)CC2.O=C(O)C(F)(F)F.O=C(O)C(F)(F)F,-3.691
5,Cc1ccc(C(=O)NCC(O)c2ccc(F)c(F)c2)c(=O)[nH]1 (configuration not stated),-52.3
6,CCc1nnc(CN(C)Cc2cccc(C(=O)Nc3nccs3)c2)o1,-6.732
7,Cc1ccccc1CN(C)C(=O)CN1CCCC(Cn2cncn2)C1 (configuration not stated),113.1
8,COc1ccc(OC)c(C(O)CN2CC(n3cccn3)C2)c1 (configuration not stated),-4.387
9,Cc1[nH]c2c(C)ccc(C)c2c1CC(=O)NCCNc1cccnc1,0.5336
10,Cc1cc(NC(=O)NCCc2ccsc2)n(C)n1,2.6
11,COCCN(C)C[C@@H]1CN(C(=O)c2ccc3c(c2)OCO3)C[C@@H]1CO,100.3
12,N#CCCN(Cc1cccnc1)C(=O)c1cccc(-n2cnnn2)c1,-18.3
13,C[C@@H]1CN(C(=O)CCN2CCOCC2)CC[C@]1(C)O,-11.44
14,CC(c1cccc(F)c1)N1CCN(Cc2nccn2C)CC1 (configuration not stated),119.5
15,CCn1nc(C)c2ccn(CC(=O)NCC3CCCO3)c(=O)c21 (configuration not stated),132.9
16,COc1ccccc1N1CCCC(Nc2nccnc2C#N)C1 (configuration not stated),-6.167
17,NC(=O)c1cnc(NC2CCN(c3ccccc3)CC2)c(Cl)c1,-3.801
18,Cn1nccc1C(=O)NC(C)(C)c1noc(C(C)(C)C)n1,27.22
19,Cc1nc(CN2CCCC(N(C)Cc3nnsc3Cl)C2)no1 (configuration not stated),-2.376
20,Cc1c(CN2CC[C@@H](N3CCC(O)CC3)[C@H](O)C2)[nH]c2ccc(Cl)cc12,105.3
21,N#Cc1cccn(CCOc2ccc(Cl)cc2)c1=O,1.787
22,CC(=O)C(C)CC(=O)N(Cc1cccc(C)c1)C(C)C (configuration not stated),-23.01
23,Cc1nc(CN2Cc3nccn3CC(COCC3CC3)C2)cs1.O=C(O)C(F)(F)F (configuration not stated),-7.932
24,CC(C)COCC(NC(=O)Cc1ccn[nH]1)c1ccco1 (configuration not stated),-5.318
25,Cc1cc(C)n(CC2CCCCN2Cc2cscn2)n1 (configuration not stated),2.934
26,CC1(C(=O)N2CCOCC2)CN(Cc2ccccn2)CCO1 (configuration not stated),-10.18

row,SMILES,Percent Effect [%]
1,Cc1cc(C(=O)N2CC[C@H]3[C@H]2CCN3S(C)(=O)=O)c(C)o1,109.3
2,CC(=O)N1CCC2(CC1)C(=O)N(c1ccc(C)nc1)CCN2CC(C)C,-6.199
3,CC(C)N1CCc2ncn(C(C)C)c2C1C(=O)NCCN1CCCC1 (configuration not stated),-11.46
4,Cc1c[nH]c(CN2CCC3(CCCN(Cc4ccc(F)c(F)c4)C3)C2)n1 (configuration not stated),-10.55
5,Cn1c(C2CC2)nc2c1CCN(CC(=O)Nc1nncs1)C2,-1.4
6,CCC(C)C(=O)NCc1cc(Br)c(OC)c(OC)c1 (configuration not stated),-3.921
7,CN(C)C1CCN(c2cc(-c3ccccc3)nc3ccnn23)C1 (configuration not stated),-6.733
8,CCc1ocnc1C(=O)N1CCC2(CCCN(CC(C)(C)C)C2=O)C1 (configuration not stated),100.3
9,Cc1noc(CCCC(=O)NC(C)c2cccnc2)n1 (configuration not stated),-10.11
10,CNC(=O)CC1c2cccnc2C(=O)N1Cc1ccccc1 (configuration not stated),136.6
11,O=C(c1c[nH]c(=O)c(Cl)c1)N1C[C@@H]2CC[C@H](C1)N(Cc1ccccc1)C2,-15.02
12,NCCc1c(-c2ccc(F)cc2)[nH][nH]c1=O,105.4
13,Cc1cc(N(C)Cc2snnc2C)nc(-c2cccnc2)n1,5.151
14,CO[C@H]1C[C@@H]2CN(C(=O)c3n[nH]c4c3CCCC4)C[C@@H]2C1,95.28
15,O=C(c1[nH]nc(C2CC2)c1Cl)N1CCN(C2CC2)C(=O)C1,-4.23
16,CCn1c(=O)n(CC)c2cc(S(N)(=O)=O)ccc21,88.83
17,COc1ccc(C(=O)N2CCOC(Cc3cccc(C(F)(F)F)c3)C2)o1 (configuration not stated),-4.741
18,O=C1CCCCN1CC(=O)N1CCCC(c2ccccc2)C1 (configuration not stated),-3.382
19,Cn1cc(C2CC(=O)NC23CCN(C(=O)NC2CC2)CC3)cn1 (configuration not stated),102
20,c1cncc(-c2ccnn2CN2CCOCC2)c1,-10.55
21,Cc1nnc(CN2CCCC2c2ccsc2)o1 (configuration not stated),42.12
22,c1cnc(N2C[C@H]3CCN(c4cccnc4)C[C@H]3C2)nc1,-4.407
23,O=C(NC1CCCN(CCCc2ccccc2)C1)c1ccncc1 (configuration not stated),84.08
24,CC(C)c1nnc2n1CCN(C(=O)c1cn(-c3ccccc3)nn1)C2,113.1
25,CS(=O)(=O)Cc1nc(CN2CCCc3sccc3C2)cs1,11.89
26,Cc1ncc(CNC(=O)c2nn(C)c3c2CS(=O)(=O)CC3)s1,8.614

row,SMILES,Percent Effect [%]
1,Cc1cc2c(cc1Cl)C=CC1(CCN(CC(=O)N3CCOCC3)CC1)O2,104
2,Cc1cc(CN(C)C(=O)NCc2ccnc(OC3CCCC3)c2)no1,7.98
3,Cc1ncsc1CN1CC[C@H](O)[C@@H](n2cnc3c(N)ncnc32)CC1,93.47
4,CNC(=O)NCC(=O)Nc1ccccc1N1CCc2ccccc21,-5.269
5,CN(C)Cc1nc2c(o1)CN(S(=O)(=O)c1cccs1)C2.O=C(O)C(F)(F)F,113.1
6,CCn1ncnc1CN1CCC(CNC(=O)c2cccnc2O)C1 (configuration not stated),102.6
7,Cl.Oc1cc(C2CCNCC2)nc(-c2ccsc2)n1,186.4
8,Cc1nc(C(F)(F)F)nc(N2CCC3(CC2)CC(C(=O)O)N(C)C3)c1C (configuration not stated),-7.708
9,CC1c2ncc(Cn3cncn3)n2CCN1CC1CCOCC1.O=C(O)C(F)(F)F (configuration not stated),55.37
10,COCCOCC(=O)N1CCC(O)(c2ccc3nc(C)ccc3c2)CC1,1.515
11,Cc1nc(CN2Cc3cn(C)nc3C(COCC3CC3)C2)cs1 (configuration not stated),-15.47
12,Cn1ccc(C(=O)N2CCN(CCc3ccccc3)CC2)cc1=O,-2.355
13,CCn1c(CN(C)CC(F)(F)F)nc2c(F)cccc21,-13.63
14,Cc1ccc(C(=O)N2CCN(c3ccnc4ccsc34)CC2)o1,5.784
15,CSCCCNc1ncnc2cccc(F)c12,-37.93
16,CC(C)COCC1CN(Cc2ccc3c(c2)OCO3)Cc2ncn(C)c21.O=C(O)C(F)(F)F.O=C(O)C(F)(F)F (configuration not stated),29.31
17,CCc1ncc(C(=O)NCCNC(=O)Cc2ccc(F)cc2)s1,-2.58
18,CN(C)c1cc(C(=O)N2CCCCC2Cn2cccn2)ccn1 (configuration not stated),105
19,Cc1nc(C(F)(F)F)nc(N2CCC(O)(C(=O)O)CC2)c1C,-14.39
20,CN(C)C1CCCN(C(=O)NCCC(=O)N2CCCCCC2)C1 (configuration not stated),0.3491
21,Cc1ccc2nc(CN3CCCC3c3cccnc3)cc(O)c2c1 (configuration not stated),7.141
22,CN1CCOC(C(=O)Nc2nc(-c3ccc(Cl)cc3)n[nH]2)C1 (configuration not stated),-7.364
23,O=C(c1cc2c(s1)CCN2C(=O)C1CC1)N1CCCC1,-2.581
24,CN1CC(=O)N(c2cccnc2)CC12CCN(C(=O)c1cccnc1)C2.O=C(O)C(F)(F)F.O=C(O)C(F)(F)F (configuration not stated),-6.437
